According to the OligoGym collection:

Molecular target: CXCL1
Assay: pooled miR-30 sensor sort-seq; sequence = guide strand
Details: shRNA
Note: reference of the scale not given here.

| Sequence | sensor-assay potency score (higher = more potent) |
| --- | --- |
| ACACTTTGGATGTTCTTGGGGT | -0.0598 |
| TTCGATGATTTTCTTAACTATG | -1.26 |
| TGAGGCAAGCTTTCCGCCCATT | -1.55 |
| TGATTTTCTTAACTATGGGGGA | -0.639 |
| TAACTATGGGGGATGCAGGATT | -1.31 |
| TTGAGGCAAGCTTTCCGCCCAT | -0.645 |

Molecular target: CXCL3
Assay: as above
Details: shRNA

| Sequence | sensor-assay potency score (higher = more potent) |
| --- | --- |
| TACATAAATAAGTAGAACCCTC | -0.724 |
| TAGTCAAACACATTAAGTCCTT | -0.625 |
| TGCAGTGTCTGCAAGCACTGGC | 0.137 |
| TTTGATGAAACACACTCACATC | -1.05 |
| TTGAGACAAGCTTTCTTCCCAT | 0.654 |
| TTCGATGATTTTCTGAACCATG | -0.954 |
| TTGTTCAGTATCTTTTCGATGA | -0.149 |
| TAAATAATCAGGACTGAGCTAT | -0.218 |
| TGAGACAAGCTTTCTTCCCATT | -1.23 |
| TAAATAAGTAGAACCCTCGTAA | -0.0177 |
| TTTCTTCCCATTCTTGAGTGTG | -0.403 |
| ATGATTTTCTGAACCATGGGGG | -0.165 |

Molecular target: CXorf40A
Assay: as above
Details: shRNA

| Sequence | sensor-assay potency score (higher = more potent) |
| --- | --- |
| TACAGCTTGATTTTCTAGTTCC | 0.219 |
| TTCAGGTTGGTCAGTACAGCTT | -0.578 |
| TCAGGTTGGTCAGTACAGCTTG | 0.439 |
| TCAGTACAGCTTGATTTTCTAG | -0.864 |
| TCCACCAGCAGCTCCCGCCAGG | -1.9 |
| TTGGTCAGTACAGCTTGATTTT | -1.4 |

Molecular target: CXorf41
Assay: as above
Details: shRNA

| Sequence | sensor-assay potency score (higher = more potent) |
| --- | --- |
| TTGAGCTCTTCTATTTGGGGTG | 0.00833 |
| TAGTTCACTGCAACAACCTGTT | -0.276 |
| TTAGCCACTAGTTCACTGCAAC | -0.799 |
| TATATCTTCAGTTCCCACCTGC | 0.748 |
| TTCTTCAGGATTAAGTAGCTTA | 0.137 |
| TAACTCTCTTTTCATAGTCATA | -1.66 |
| TAACATCCCACATATCATCATA | -1.24 |
| TAACTGAAGAAACACTCTCAAA | -1.54 |
| TTTATTACCTGTATATTCCAGA | 0.269 |
| TATCATCATATTCTGCTCCTTC | 0.467 |
| TTCAATTATGTAATTGACCATG | -1.17 |
| TTATCAACAGCTTCTTCTGAGG | -1.2 |

Molecular target: CXorf56
Assay: as above
Details: shRNA

| Sequence | sensor-assay potency score (higher = more potent) |
| --- | --- |
| TATGAGTCAGCAACTTCCCTAG | 0.0765 |
| TTCTGAGTATATATGTTCGTTT | -0.865 |
| TTCATTTTCGCTTTCTTGGCTT | 0.484 |
| TTGGTCATCATCACCTTCTTAG | -0.419 |
